Mtb bLac sens: beta-lactam sensitization of Mtb H37Rv; M. tuberculosis H37Rv growth with meropenem, percent inhibition; inhibition, % at 25 µM; hit rate 0.27% among 330,000; AID 434955;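 note: growth measured after seven days incubation then overnight dye step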
RecA intein inh: inhibitors of M. tuberculosis RecA intein splicing; P9WHJ3; cell-free RecA intein splicing, fluorescence; inhibition, % (concentration not given with the values); hit rate 0.75% among 290,000; AID 2221; in the data active = inhibition above about 30%; inconclusive = no clear call, values can overlap the other calls
Target sequence (P9WHJ3 whole entry, looked up): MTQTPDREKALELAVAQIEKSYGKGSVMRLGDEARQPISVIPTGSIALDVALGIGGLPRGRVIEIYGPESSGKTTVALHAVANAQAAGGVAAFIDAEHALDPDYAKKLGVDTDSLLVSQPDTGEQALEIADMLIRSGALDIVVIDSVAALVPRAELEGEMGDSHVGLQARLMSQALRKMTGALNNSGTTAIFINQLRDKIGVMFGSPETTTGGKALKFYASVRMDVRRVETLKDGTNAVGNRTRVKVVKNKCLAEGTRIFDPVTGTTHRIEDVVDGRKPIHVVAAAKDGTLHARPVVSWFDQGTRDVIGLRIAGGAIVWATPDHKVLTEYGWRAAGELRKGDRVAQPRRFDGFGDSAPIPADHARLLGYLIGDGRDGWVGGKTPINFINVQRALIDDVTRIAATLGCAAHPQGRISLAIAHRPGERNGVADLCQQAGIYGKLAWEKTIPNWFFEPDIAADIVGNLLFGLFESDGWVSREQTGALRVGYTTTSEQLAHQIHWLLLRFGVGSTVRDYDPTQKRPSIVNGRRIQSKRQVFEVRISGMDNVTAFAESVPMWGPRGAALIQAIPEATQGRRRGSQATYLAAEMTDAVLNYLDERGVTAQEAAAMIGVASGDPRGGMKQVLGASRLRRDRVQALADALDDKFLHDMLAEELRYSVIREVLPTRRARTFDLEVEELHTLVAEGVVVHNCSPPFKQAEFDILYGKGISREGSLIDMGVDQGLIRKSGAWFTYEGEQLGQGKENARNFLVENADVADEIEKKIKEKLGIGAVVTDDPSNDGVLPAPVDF
BJeLR lethal: kills HRASV12-expressing BJeLR cells | BJeLR (HRASV12) viability, CellTiter-Glo ATP luminescence, 48 h | inhibition, % (no concentration beside the values) | hit rate 0.17% among 300,000 | AID 1554; in the data active = inhibition above about 50%; inconclusive = no clear call, values can overlap the other calls
Yp Topo-I inh: Y. pestis Topo-I inhibition via cleavage products | hit rate 0.064% among 360,000 | Y. pestis Topo-I cleavage product accumulation, plate reader | AID 504884 | activity, % at 10 µM; in the data active = activity above about 50%, passing the limit was not always enough; inconclusive = no clear call, values can overlap the other calls
CCHFV vOTU inh: CCHFV vOTU protease inhibition; hit rate 0.55% among 370,000; Pep-AMC fluorescence; AID 651958; inhibition, % at 11.5 µM; in the data active = inhibition above about 30%
Mtb BioA inh: blocks M. tuberculosis BioA enzyme activity; purified M. tuberculosis BioA enzyme, plate reader; inhibition, % at 9.99 µM; hit rate 0.096% among 360,000; AID 602481; in the data active = inhibition above about 40%; inconclusive = no clear call, values can overlap the other calls
GFP chromo cs: counter-screen: blocks GFP chromophore formation; shares compounds with RecA intein inh; cell-free GFP chromophore formation, fluorescence; EC50, µM; hit rate 83% among 2,100; AID 434968
Hits are given with their value; - = inactive; ? = inconclusive; . = not tested or not shown. In the library only some 1.1% were active in any assay of this set; here they are far more common. Unless noted, the rule behind the calls is not given here.

SMILES | Mtb bLac sens | RecA intein inh | BJeLR lethal | Yp Topo-I inh | CCHFV vOTU inh | Mtb BioA inh | GFP chromo cs
Cc1ccc(SCc2[nH]nc3c2C(c2ccco2)C(C#N)=C(N)O3)cc1 (stereo unspecified) | - | 72.6 | - | - | - | - | 25.5
O=C(CCl)N1c2ccccc2OCC1c1ccccc1 (stereo unspecified) | - | 80.7 | - | - | - | . | 4.47
CC1=NN(Cc2ccccc2)C(=O)C1C(c1ccccc1)C(C#N)C#N (stereo unspecified) | - | 88 | - | - | - | - | 8.7
CCN(c1ccccc1)c1cc2ccccc2c(=O)[nH]1 | - | 65 | - | - | - | - | 31
O=C(C[C@@H]1C=C[C@H](NC(=O)C2CCC2)[C@H](CO)O1)NCCCN1CCOCC1 | . | . | . | . | . | - | .
COc1ccc(NC(=O)CSc2c3c(nc4cc(Cl)ccc24)CCCC3)cc1OC | - | - | - | - | - | . | 29.1
COc1cc(C=C2C(=O)c3ccccc3C2=O)ccc1O | - | 46.0 | - | - | - | - | -
O=C1C(Br)=Cc2cccc3cccc1c23 | - | 69.9 | - | - | - | - | 35.5
COc1ccc(N(C(=O)CCl)C(C(=O)NC2CCCCC2)c2cccnc2)cc1 (stereo unspecified) | - | 75.1 | 80.7 | - | - | . | 11
CC1=NNC(=O)C1C(c1ccc(Cl)cc1)C(C#N)C#N (stereo unspecified) | - | 85 | - | - | - | - | 11
Cn1c(-c2ccc(Br)o2)nc2ccccc21 | - | - | - | - | - | - | .
O=C1c2ccccc2C(=O)c2c1ccc1c(=O)n(C3CCCCC3)[nH]c21 | - | - | - | - | - | - | .
O=C(CCN1C(=O)/C(=C/c2cccs2)SC1=S)Nc1cccc(O)c1 | - | 36.2 | - | - | - | - | -
Cn1cnc([N+](=O)[O-])c1S(=O)(=O)c1cccc(Cl)c1 | - | 61 | - | - | - | . | 27
CC1C(=O)OC(c2ccc(Cl)cc2)C(C)(C)C1=O (stereo unspecified) | - | - | - | - | - | - | .
CCOC(=O)c1sc(N(Cc2ccccc2)C(=O)CCl)nc1C | - | 88 | - | - | - | - | 3.1
Nc1nn2c(-c3ccccc3)cc(=O)[nH]c2c1N=Nc1ccc(O)cc1 | - | 52 | - | - | - | . | 2
C[C@H](CO)N1C[C@H](C)[C@H](CN(C)C(=O)Nc2ccccc2)Oc2ccc(NC(=O)CCCCCC(=O)Nc3ccccc3N)cc2CC1=O | . | . | . | . | . | - | .
c1ccc(Nc2nc(NCc3ccco3)c3ccccc3n2)cc1 | - | 38 | - | - | - | - | 26
C[C@@H]1CN([C@@H](C)CO)S(=O)(=O)c2ccc(C#Cc3ccc(F)cc3)cc2O[C@@H]1CN(C)C(=O)c1ccccn1 | . | . | . | . | . | - | .
C[C@H](CO)N1C[C@H](C)[C@@H](CN(C)C(=O)Nc2cccc(F)c2)OCc2ccccc2-c2c(n(C)c3ccccc23)C1=O | . | . | . | . | . | - | .
Cc1nnc(NC(=O)c2nc(S(=O)(=O)Cc3ccccc3)ncc2Cl)s1 | - | 56 | - | - | - | - | 16
C[C@H](CO)N1C[C@H](C)[C@@H](CN(C)Cc2ccc3c(c2)OCO3)Oc2c(NS(=O)(=O)c3ccc(F)cc3)cccc2C1=O | . | . | . | . | . | - | .
O=C(C[C@H]1CC[C@H]2[C@@H](COC[C@H](O)CN2S(=O)(=O)c2ccccc2)O1)NCCN1CCCCC1 | . | . | . | . | . | - | .
COc1ccc(-c2[nH][nH]c(=O)c2NC(=O)c2ccccn2)cc1 | . | . | . | . | - | - | .
SMILES | Mtb bLac sens | RecA intein inh | BJeLR lethal | Yp Topo-I inh | CCHFV vOTU inh | Mtb BioA inh | GFP chromo cs
CCOc1cc(NC2CS(=O)(=O)CC2O)c(OCC)cc1NC(=O)c1ccccc1 (stereo unspecified) | - | 59.4 | - | - | - | - | -
COc1cc(C=C2C(=O)c3ccccc3C2=O)cc(OC)c1OC | - | . | - | - | - | - | .
O=C(NCc1ccco1)/C(=C/c1cccc(C(F)(F)F)c1)c1nc2ccccc2[nH]1 | - | 38 | - | - | - | - | -
O=C(Nc1c(-c2ccccc2)[nH][nH]c1=O)c1ccc2c(c1)OCO2 | . | . | . | . | - | . | .
CC1=NN(Cc2ccccc2)C(=O)C1C(c1ccc(Cl)cc1)C(C#N)C#N (stereo unspecified) | - | 80 | - | - | - | . | 6.2
COC(=O)c1c(C)[nH]c(C(=O)C(C)OC(=O)C2CC(=O)N(c3ccc(C)cc3)C2)c1C (stereo unspecified) | - | . | . | - | - | - | .
COc1cc(/C=N\NC(=O)c2ccccc2F)ccc1Oc1ccc([N+](=O)[O-])cn1 | - | 34 | - | - | - | . | -
CC(=O)n1cc(N(C(=O)CCl)c2ccc([N+](=O)[O-])cc2)c2ccccc21 | - | 90.3 | - | - | - | - | 2.28
COc1ccccc1-c1ccc2c(c1)O[C@@H](CN(C)C(=O)c1ccccc1)[C@@H](C)CN([C@H](C)CO)S2(=O)=O | . | . | . | . | . | - | .
O=C(NCc1ccc(F)cc1)[C@H]1[C@H](CO)[C@H]2Cn3c(cccc3=O)[C@@H]1N2Cc1cccnc1 | . | . | . | . | . | - | .
C[C@@H]1CN([C@H](C)CO)C(=O)c2cc(N(C)C)ccc2O[C@@H](C)CCCCO[C@@H]1CN(C)C(=O)Nc1ccc(C(F)(F)F)cc1 | . | . | . | . | . | - | .
CCC(=O)NCc1cc(-c2nn(C)c(=O)c3ccccc23)ccc1C | - | - | - | - | - | - | .
Nc1c(-c2ccccc2)c(CSc2nc3ccccc3[nH]2)nn1-c1cccc(Cl)c1 | - | 36.6 | - | - | - | . | 11.4
CCCc1nnc(NC(=O)c2nc(S(=O)(=O)Cc3cccc(C)c3)ncc2Cl)s1 | - | 85 | - | - | - | - | -
O=C1C2C3C=CC(CC3)C2C(=O)N1c1ccc(F)cc1 (stereo unspecified) | - | - | - | - | - | - | .
O=C(CCN1C(=O)/C(=C/c2cccs2)SC1=S)Nc1ccc(O)cc1 | - | - | - | - | - | - | .
c1cc2cn[nH]c2cc1NC1CCCCCC1 | - | 89.0 | - | - | - | . | 15.6
CCCC(=O)OCC(=O)Nc1ccc([N+](=O)[O-])cc1C#N | - | - | - | - | - | . | .
O=C(c1ccc2c(c1)OCO2)[C@@H]1[C@@H]2C(=O)N(C3CCCCC3)C(=O)[C@@H]2C2c3ccccc3C=CN21 (stereo partly specified) | . | - | - | - | - | - | .
CO[C@H]1CN(C)C(=O)c2cc(NS(=O)(=O)c3ccccc3)ccc2OC[C@@H](C)N(C(=O)NC(C)C)C[C@H]1C | . | . | . | . | . | - | .
CC[n+]1ccc2cc(OC)c(OC)cc2c1Cc1ccc(OC)c(OC)c1 | - | 51 | - | - | . | - | -
CO[C@@H]1CN(C)C(=O)c2cc(NC(=O)c3cc(C)on3)ccc2OC[C@H](C)N(C(C)=O)C[C@H]1C | . | . | . | . | . | - | .
CNC[C@H]1Oc2ccc(NC(=O)Nc3ccccc3)cc2CC(=O)N([C@@H](C)CO)C[C@H]1C | . | . | . | . | . | - | .
COc1ccccc1NC(=O)c1cnc(SCC(=O)NCC2CCCO2)n(C)c1=O (stereo unspecified) | - | 45.1 | - | - | - | - | -
CCCC#Cc1cnc2c(c1)C(=O)N([C@@H](C)CO)C[C@H](C)[C@@H](CN(C)C)O2 | . | . | . | . | . | - | .

High-throughput results: PubChem, several laboratories
